Assay outcomes as filed in PubChem BioAssay.
Only some compounds are listed: those with a hit (about 8.1% of all), similar ones and a draw of the others.
KB-3-1 cytotox: kills parental KB-3-1 adenocarcinoma cells. KB-3-1 viability, CellTiter-Glo ATP luminescence, 72 h. Potency, µM (series often up to 46.1 µM), actives largely listed as cytotoxic. actives 1.4% (n = 400,000). AID 1347075; further: on the % scale 0 is the no-effect control and ±100 the full control effect; nearly all actives have a fitted effect of over 60% in size
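Parental KB-3-1 adenocarcinoma cells in phenol-red-free DMEM with 10% FBS were pin-treated with compounds at several concentrations, incubated 72 h at 37 °C, and viability read by CellTiter-Glo luminescence; concentration-effect curves were fitted after normalization.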
MCF10A rerep: inducers of DNA re-replication in MCF 10A breast cells; MCF 10A DNA re-replication, Hoechst nuclear intensity, 48 h; Potency, µM (titrated, usually from 46.1 µM), for inactives: at the highest dose activity, positive = re-replication, hits mostly activators; actives 2.9% (n = 350,000); further: % of control where 0% means no effect; nearly all actives have a fitted effect of over 50% in size
KB-V1 cytotox: kills drug-selected multidrug resistant KB-V1 cells; Potency, µM (titrated, usually from 46.1 µM), most hits filed as cytotoxic; KB-V1 MDR cells viability, CellTiter-Glo, 72 h; actives 3.4% (n = 400,000); further: on the % scale 0 is the no-effect control and ±100 the full control effect; nearly all actives have a fitted effect of over 60% in size
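KB-V1 cells (P-gp-expressing MDR subline of KB-3-1) in phenol-red-free DMEM with 10% FBS were exposed to library compounds over a concentration series for 72 h at 37 degrees C. Viability read by CellTiter-Glo luminescence; concentration-effect curves fitted after normalization.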
SW480 rerep: inducers of DNA re-replication in SW480 colon cancer cells; SW480 DNA re-replication, Hoechst DNA content imaging, 48 h; Potency, µM (series often up to 46.1 µM), inactives show at the top dose re-replication activation, usual class: activators; actives 1.8% (n = 340,000); further: % of control where 0% means no effect; nearly all actives have a fitted effect of over 55% in size
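Treated cells incubate 48 hr (37 C, 5% CO2), are stained 40 min with Hoechst, and nuclear fluorescence is enumerated; a rise in nuclei with high DNA signal marks re-replication.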
ELG1 DNA repair: ELG1-dependent DNA repair inhibition; actives 2.3% (n = 330,000); AID 504467; Potency, µM (doses to about 46.1 µM), for the others: at the top dose activity change, negative = inhibition, usual class: inhibitors; HEK293T ELG1-luciferase reporter, luminescence, 16 h; DNA damage induced by 5-fluorouridine; further: on the % scale 0 is the no-effect control and ±100 the full control effect; nearly all actives have a fitted effect of over 55% in size
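DMSO vehicle served as the neutral condition. Each well held 2,000 cells given 5-fluorouridine plus compound; after 16 hr at 37 °C/5% CO2, ONE-Glo was added and luciferase measured 30 min later.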
Numbers without * were called inactive; i = inactive; ? = inconclusive; nt = no result shown; ! = not confirmed by another sample; [ ] = remark or other dose. The call rests on the fitted dose curve; in most records, active means well fitted curve in the direction sought with a large enough effect; inconclusive means small, poorly fitted or top-dose-only effect, or another doubt; inactive means no such curve, though single readings can be large; an effect the other way counts as inactive or inconclusive. Potency means the concentration at half of the fitted maximal effect.

SMILES | KB-3-1 cytotox | MCF10A rerep | KB-V1 cytotox | SW480 rerep | ELG1 DNA repair
N#Cc1ccccc1NC(=O)COc1ccccc1C(=O)Nc1ccccc1 | i | 9.5% | i | ? | 20.6µM*
O=C(NCc1ccco1)c1ccc(OCC2CCCO2)cc1 (configuration not stated) | i | 3.4% | i | -9.7% | ?
Cc1c(C(=O)N2CCN(c3ccccn3)CC2)cccc1[N+](=O)[O-] | i | -0.3% | ? | -1.6% | -2.6%
O=C1N=c2ccccc2=C1c1c(O)n(-c2cccc(F)c2)[nH]c1=O | i | ? | i | -2.8% | -2.6%
O=c1cc(CNc2cc(C(F)(F)F)cc(C(F)(F)F)c2)nc2sccn12 | 23.1µM* | ? | 25.9µM* | -1.0% | -3.4%
c1ccc(-c2noc(-c3cccnc3)n2)cc1 | i | -2.7% | i | -2.4% | nt
Clc1cncc(Cl)c1NNc1c2ccccc2nc2ccccc12 | i | 8.1% | i | 8.2% | 3.7%
COc1ccc(/C=C2\Sc3ccc(C(=O)NC4CC4)cc3N(C)C2=O)cc1OC | i | ? | ? | 7.8% | 11.6µM*
O=C(/C=C/c1ccc(-c2ccccc2[N+](=O)[O-])o1)c1ccc(F)cc1 | i | -4.4% | i | -6.3% | 0.4%
O=C(CCl)NC(=O)NC12CC3CC(CC(C3)C1)C2 | i | ? | i | nt | 16.4µM*
COc1ccc(C=CC(=O)C=CC=Cc2ccccc2)cc1 | ? | ? | i | 20.6µM* | nt
Cc1nc(N2CCN(c3ccccn3)CC2)c2c(C)c(C(=O)Nc3ccc(F)cc3Cl)sc2n1 | ? | 16.4µM* | ? | ? | ?
Cc1c(C(=O)NCc2cccnc2)oc2ccc(S(=O)(=O)N3CCCCC3)cc12 | ? | -2.1% | ? | 3.9% | 5.8µM*
O=c1c(-c2nc3ccccc3s2)cccn1Cc1ccc(Cl)cc1 | i | 3.26µM* | i | ? | ?
COc1ccc2c(c1)CCc1c(C(=O)N(C)c3ccccc3)noc1-2 | ? | 10.0% | i | 0.0% | ?
Cc1cccc(-n2ncc3c(NCc4ccccc4)ncnc32)c1 | 3.26µM* | 6.51µM* | 6.51µM* | 16.4µM* | ?
O=C(Nc1cc(-c2nc3ccccc3s2)ccc1Cl)c1ccc2c(c1)OCO2 | i | 9.2µM* | i | -10.1% | ?
Cc1cc(C)nc(NS(=O)(=O)c2ccc(NC(=O)c3ccccc3[N+](=O)[O-])cc2)n1 | i | 6.3% | i | -3.9% | 20.1%
COc1cc([N+](=O)[O-])ccc1NC(=O)NCC1CCN(Cc2ccc(Cl)cc2)CC1 | ? | 9.4% | i | ? | 23.1µM*
Cn1c(-c2ccc(Br)o2)nc2ccccc21 | 25.9µM*! | -2.9% | ? | 4.7% | ?
COc1cccc(NC(=O)c2cc(-c3ccc(OC)cc3OC)nc3ccccc23)c1 | i | -5.2% | i | 3.7% | nt
Fc1ccc(CNc2ncnc3c2cnn3-c2ccccc2)cc1 | i | 4.0% | i | -2.6% | nt
O=C(CSC1=NC(=O)C(c2ccccc2)C(=O)N1)Nc1ccccc1[N+](=O)[O-] (configuration not stated) | i | -7.4% | i | -11.0% | 3.1%
CCCCn1c(-c2ccc(F)c(F)c2)nc2cc3[nH]c(=O)c(C(C)C)nc3cc21 | i | 23.1µM* | i | 0.1% | ?
O=C(CCl)Nc1cccc2ncccc12 | ? | ? | ? | ? | 25.9µM*
SMILES | KB-3-1 cytotox | MCF10A rerep | KB-V1 cytotox | SW480 rerep | ELG1 DNA repair
Oc1ccccc1/C=N/Nc1cc(N2CCCC2)nc(N2CCCC2)n1 | ? | 18.4µM* | i | ? | ?
N#Cc1cc2c(=O)n3ccccc3nc2n(-c2ccccc2Cl)c1=O | ? | 4.11µM* | i | 4.61µM* | ?
CN(C)CCC(C(=O)c1ccccc1)c1ccccn1 (configuration not stated) | i | 1.5% | i | 0.1% | nt
COc1ccccc1Nc1c2ccccc2nc2ccccc12 | ? | ? | 14.6µM* | ? | ?
O=S(=O)(c1cnc[nH]1)N1CCCCCC1 | i | 2.0% | i | -7.9% | -4.6%
C=CCOc1c(Br)cc(/C=N/n2c(CC)n[nH]c2=S)cc1Br | ? | 16.4µM* | ? | ? | -0.6%
c1ccc(CN2CCN(CCOCCOc3cccc4ccccc34)CC2)cc1 | i | ? | ? | 4.0% | 18.3µM*
Cc1c(C(=O)N/N=C/c2ccccc2)[nH]c2ccc(Cl)cc12 | ? | 14.6µM* | i | 20.6µM* | 9.8%
COc1cc(C(=O)c2ccc3c(c2)OCO3)cc(OC)c1OC | 4.61µM* | ? | 3.26µM* | 2.06µM* | nt
CC(C)(OC(=O)NC(=O)C(F)(F)F)C(C)(C)OC(=O)NC(=O)C(F)(F)F | i | 15.7% | i | 2.4% | -0.6%
Cc1ccc2nc(SC(C)C(=O)NC3CCCC3)[nH]c2c1 (configuration not stated) | i | ? | i | 11.6% | -13.1%
Cc1cc2oc(=O)c(CC(=O)NCCCN(C)C)c(C)c2c2occ(C(C)(C)C)c12 | ? | ? | ? | 9.2µM* | ?
CCOC(=O)/C(=C/C=C1\Sc2ccccc2N1CC)C(C)=O | i | 16.7% | i | 10.7% | ?
Cc1nc(-c2ccc(-n3nncc3-c3ccco3)cc2)cs1 | i | -1.8% | ? | -82.4% | 10.2%
CC(C)CN(CCNC(=O)CN1N=C(c2ccc(Cl)cc2)CCC1=O)CC(C)C | i | -7.1% | i | -2.2% | -3.7%
COc1cccc(CN(C)C(=O)c2cc(S(=O)(=O)NC3CCCCC3)ccc2C)c1 | i | 12.0% | i | 2.1% | -15.6%
O=C(CSc1nncs1)N1c2ccccc2Sc2ccccc21 | i | 8.2µM* | ? | 20.6µM* | -27.9%
CCc1nc(CN2CCN(c3cc(C(F)(F)F)ccn3)CC2)c(C)[nH]1 | i | 20.0% | i | -18.6% | 7.3µM*
